Measured values: PubChem BioAssay (EPA / NIEHS)
Records with an inconclusive call do not appear. Active and inactive are the calls of the source. The calls were made as follows, unless noted: active = hit-call score of the fitted dose curve at least 0.9, where 1 is the maximum; inconclusive = response in the unintended direction; inactive = score below 0.9.

How the values were obtained:
[1] = ATG_GATA_CIS: Attagene CIS-FACTORIAL HepG2 Assay for human GATA Binding Protein (AID 2282944; active = hit-call score of the fitted dose curve at least 0.9, where 1 is the maximum; inactive = score below 0.9); details: HepG2 GATA cis-element reporter, Attagene multiplex mRNA; actives raise or lower the signal
Procedure, shortened: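 HepG2 cells transiently transfected with multiplexed cis-element reporter units measure endogenous GATA activity; after 24 h compound exposure, reporter mRNA quantified by RT-PCR and capillary electrophoresis. Changes fitted in both directions vs DMSO.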

[2] = target: Hepatocyte nuclear factor 6 (Homo sapiens) (UniProt Q9UBC0); assay: ATG_HNF6_CIS: Attagene CIS-FACTORIAL HepG2 Assay for human Hepatocyte Nuclear Factor 6 (HNF6) (AID 2282952; active = hit-call score of the fitted dose curve at least 0.9, where 1 is the maximum; inactive = score below 0.9); details: HepG2 Attagene cis-factorial HNF6 reporter transcription; actives raise or lower the signal
Hepatocyte nuclear factor 6 (Homo sapiens), sequence (Q9UBC0 whole entry, looked up): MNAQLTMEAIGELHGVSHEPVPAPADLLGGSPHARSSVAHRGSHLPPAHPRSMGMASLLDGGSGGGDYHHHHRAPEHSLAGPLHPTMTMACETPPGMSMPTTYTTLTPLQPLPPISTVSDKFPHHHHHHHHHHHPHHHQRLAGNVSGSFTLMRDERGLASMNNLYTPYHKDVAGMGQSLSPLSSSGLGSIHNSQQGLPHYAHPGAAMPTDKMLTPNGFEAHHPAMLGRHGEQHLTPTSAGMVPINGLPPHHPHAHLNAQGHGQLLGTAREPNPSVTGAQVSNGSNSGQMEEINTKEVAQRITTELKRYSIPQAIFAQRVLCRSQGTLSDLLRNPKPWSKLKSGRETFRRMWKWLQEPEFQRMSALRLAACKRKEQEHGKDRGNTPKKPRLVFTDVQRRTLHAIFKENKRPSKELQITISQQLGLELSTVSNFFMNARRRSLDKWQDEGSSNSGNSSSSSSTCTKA
Procedure, shortened: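 Endogenous transcription factor activity in human HepG2 liver cells was captured through cis-regulated reporter constructs. After 24 h treatment, reporter mRNA was measured by RT-PCR with capillary electrophoresis, and activity was fitted in both directions relative to DMSO.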

[3] = ATG_PBREM_CIS: Attagene CIS-FACTORIAL HepG2 Assay for human Phenobarbital-responsive Enhancer Module (PBREM) (AID 2282955; active = hit-call score of the fitted dose curve at least 0.9, where 1 is the maximum; inactive = score below 0.9); details: HepG2 PBREM cis-reporter, Attagene multiplexed transcription; actives raise or lower the signal
Procedure, shortened: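 HepG2 cells transiently transfected with multiple cis-regulated reporter transcription units; endogenous factor activity at the PBREM element measured as reporter mRNA 24 h after dosing, via RT-PCR and capillary electrophoresis of fluorescent fragments; bidirectional fitting versus DMSO.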

[4] = target: Paired box protein Pax-6 (Homo sapiens) (UniProt P26367); assay: ATG_Pax6_CIS: Attagene CIS-FACTORIAL HepG2 Assay for human Paired Box 6 (PAX6) (AID 2282956; active = hit-call score of the fitted dose curve at least 0.9, where 1 is the maximum; inactive = score below 0.9); details: HepG2 CIS-FACTORIAL PAX6 reporter transcription, RNA readout; actives raise or lower the signal
Paired box protein Pax-6 (Homo sapiens), sequence (P26367 whole entry, looked up): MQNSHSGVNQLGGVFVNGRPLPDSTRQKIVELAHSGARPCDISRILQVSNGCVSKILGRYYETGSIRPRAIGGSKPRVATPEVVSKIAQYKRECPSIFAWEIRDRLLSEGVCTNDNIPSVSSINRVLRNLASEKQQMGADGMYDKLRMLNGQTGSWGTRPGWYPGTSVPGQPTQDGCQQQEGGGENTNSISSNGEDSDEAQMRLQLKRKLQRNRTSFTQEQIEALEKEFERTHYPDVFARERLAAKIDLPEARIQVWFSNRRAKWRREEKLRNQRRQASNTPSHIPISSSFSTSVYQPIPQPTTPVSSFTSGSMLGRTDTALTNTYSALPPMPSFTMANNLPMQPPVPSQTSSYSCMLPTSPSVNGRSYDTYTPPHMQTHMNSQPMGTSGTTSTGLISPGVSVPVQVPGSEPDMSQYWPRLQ
Procedure, shortened: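 Fluorescent RT-PCR products separated by capillary electrophoresis report PAX6-linked promoter mRNA in HepG2 cells 24 h post-dose. Curves fitted bidirectionally, DMSO as negative control.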

[5] = ATG_TA_CIS: Attagene CIS-FACTORIAL HepG2 Assay for human TA Basal Promoter (AID 2282964; active = hit-call score of the fitted dose curve at least 0.9, where 1 is the maximum; inactive = score below 0.9); details: HepG2 Attagene CIS-factorial TA basal promoter reporter; actives raise or lower the signal
Procedure, shortened: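 HepG2 cells transiently transfected with multiple reporter units under cis promoter elements, reporting endogenous transcription factor activity; this endpoint tracks the TA basal promoter as background control. Reporter mRNA after 24 h dosing measured by RT-PCR/capillary electrophoresis; bidirectional fits versus DMSO.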

[6] = ATG_M_06_TRANS: Attagene TRANS-FACTORIAL HepG2 Assay for M06 Transcription Factor (Internal Marker) (AID 2282983); details: HepG2 Attagene TRANS M06 internal marker reporter;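 also: reporter transcript level by RT-PCR then capillary electrophoresis fluorescence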
Procedure, shortened: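 Human liver HepG2 cells bearing transiently transfected chimeric NR-GAL4 reporter units were treated with chemicals for 24 h. Total RNA was reverse-transcribed, reporter sequences amplified and labelled, then quantified by capillary electrophoresis. Activity was fitted upward relative to DMSO.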

[7] = ATG_M_32_TRANS: Attagene TRANS-FACTORIAL HepG2 Assay for M32 Transcription Factor (Internal Marker) (AID 2282984); details: HepG2 Attagene TRANS M32 internal marker reporter
Procedure, shortened: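 Read-out: fluorescent reporter cDNA fragments resolved by capillary electrophoresis after RT-PCR of total RNA. Transfected HepG2 cells were exposed to chemical for 24 h. Activity scored in the positive direction relative to DMSO.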

[8] = ATG_NFI_CIS: Attagene CIS-FACTORIAL HepG2 Assay for human Nuclear Factor I (NFI) (AID 2282989; active = hit-call score of the fitted dose curve at least 0.9, where 1 is the maximum; inactive = score below 0.9); details: HepG2 cis-regulatory reporter, NFI response element transcription; actives raise or lower the signal
Procedure, shortened: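 Endogenous TF activity in HepG2 cells transiently transfected with cis-element-driven multiplexed reporter units, read 24 h after dosing. Reporter mRNA quantified by RT-PCR, 6-FAM labelling, HpaI digestion and capillary electrophoresis; bidirectional fit versus DMSO.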

[9] = ATG_NF_kB_CIS: Attagene CIS-FACTORIAL HepG2 Assay for human Nuclear Factor Kappa B (NF-kB) (AID 2282991; active = hit-call score of the fitted dose curve at least 0.9, where 1 is the maximum; inactive = score below 0.9); details: HepG2 Attagene cis-factorial NF-kB reporter mRNA; actives raise or lower the signal
Procedure, shortened: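 HepG2 cells transiently transfected with multiplexed cis-element reporter units measuring endogenous transcription factor activity; reporter mRNA read 24 h after dosing by RT-PCR, fluorescent labelling, HpaI digestion and capillary electrophoresis. Bidirectional fit against DMSO baseline.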

[10] = target: Retinoic acid receptor RXR-alpha (Homo sapiens) (UniProt P19793); assay: ATG_RXRa_TRANS: Attagene TRANS-FACTORIAL HepG2 Assay for human Retinoid X Receptor alpha (RXRa) (AID 2283012)
Retinoic acid receptor RXR-alpha (Homo sapiens), sequence (P19793 whole entry, looked up, the tested form may be a part): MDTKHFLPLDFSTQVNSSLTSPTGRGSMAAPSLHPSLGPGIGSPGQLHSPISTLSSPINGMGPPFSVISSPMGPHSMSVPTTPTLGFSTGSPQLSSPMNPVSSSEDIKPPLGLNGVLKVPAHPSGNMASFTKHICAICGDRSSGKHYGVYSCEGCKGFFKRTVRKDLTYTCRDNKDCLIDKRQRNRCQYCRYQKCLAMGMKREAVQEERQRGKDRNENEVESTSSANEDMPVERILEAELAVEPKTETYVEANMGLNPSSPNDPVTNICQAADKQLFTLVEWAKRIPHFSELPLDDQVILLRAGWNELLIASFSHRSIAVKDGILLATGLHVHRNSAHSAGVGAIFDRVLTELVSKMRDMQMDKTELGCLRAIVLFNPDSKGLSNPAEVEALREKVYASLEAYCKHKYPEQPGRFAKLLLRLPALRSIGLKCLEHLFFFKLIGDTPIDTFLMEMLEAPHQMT
Procedure, shortened: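 Chimeric NR-GAL4 trans-activation in HepG2, 24 h treatment; reporter transcripts quantified by fluorescence on capillary electrophoresis, analysed for upward change from DMSO.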

[11] = target: human Retinoid X Receptor beta (RXRb), RXRB (gene 6257) (UniProt P28702); assay: ATG_RXRb_TRANS: Attagene TRANS-FACTORIAL HepG2 Assay for human Retinoid X Receptor beta (RXRb) (AID 2283013)
human Retinoid X Receptor beta (RXRb), RXRB (gene 6257), sequence (P28702 whole entry, looked up, the tested form may be a part): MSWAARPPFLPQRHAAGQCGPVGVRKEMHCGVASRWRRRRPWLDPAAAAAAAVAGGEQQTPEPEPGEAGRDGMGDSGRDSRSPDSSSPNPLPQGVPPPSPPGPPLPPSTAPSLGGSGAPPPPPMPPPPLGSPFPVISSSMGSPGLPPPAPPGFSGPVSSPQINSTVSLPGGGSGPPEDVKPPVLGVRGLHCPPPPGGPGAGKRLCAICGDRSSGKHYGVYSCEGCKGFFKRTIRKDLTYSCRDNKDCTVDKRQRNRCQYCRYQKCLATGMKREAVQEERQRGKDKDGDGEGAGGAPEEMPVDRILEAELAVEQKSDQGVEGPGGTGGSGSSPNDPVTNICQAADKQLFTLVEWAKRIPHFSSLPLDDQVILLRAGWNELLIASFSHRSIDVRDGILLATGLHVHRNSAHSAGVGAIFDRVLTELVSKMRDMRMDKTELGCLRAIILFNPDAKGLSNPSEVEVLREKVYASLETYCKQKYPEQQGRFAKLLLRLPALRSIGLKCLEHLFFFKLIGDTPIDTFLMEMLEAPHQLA
Procedure, shortened: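 After a 24 h incubation with test chemical, transfected HepG2 cells carrying NR-Gal4 fusions and GAL4-UAS reporter transcription units yield RNA whose reporter cDNA is FAM-labelled, HpaI-cut and sized by capillary electrophoresis; increases over DMSO are scored.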

[12] = target: human Vitamin D Receptor (VDR), VDR (gene 7421) (UniProt P11473); assay: ATG_VDR_TRANS: Attagene TRANS-FACTORIAL HepG2 Assay for human Vitamin D Receptor (VDR) (AID 2283022)
human Vitamin D Receptor (VDR), VDR (gene 7421), sequence (P11473 whole entry, looked up, the tested form may be a part): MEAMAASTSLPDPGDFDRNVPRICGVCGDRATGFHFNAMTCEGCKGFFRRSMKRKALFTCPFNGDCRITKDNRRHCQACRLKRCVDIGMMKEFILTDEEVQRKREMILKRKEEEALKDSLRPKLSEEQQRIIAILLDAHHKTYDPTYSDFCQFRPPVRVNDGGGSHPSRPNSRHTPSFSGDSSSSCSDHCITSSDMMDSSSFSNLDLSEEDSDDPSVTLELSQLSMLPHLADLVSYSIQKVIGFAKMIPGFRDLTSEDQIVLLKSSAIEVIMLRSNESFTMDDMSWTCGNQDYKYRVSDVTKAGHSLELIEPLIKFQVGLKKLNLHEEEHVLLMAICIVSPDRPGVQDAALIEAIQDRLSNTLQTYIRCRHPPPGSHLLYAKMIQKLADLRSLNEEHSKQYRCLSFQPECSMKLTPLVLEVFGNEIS
Procedure, shortened: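 Fluorescence of labelled reporter cDNA fragments, resolved by capillary electrophoresis, gives mRNA induction after 24 h treatment of HepG2 cells carrying transfected Gal4-fusion reporter units. Activity is fitted in the positive direction with DMSO as baseline.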

[13] = TOX21_p53_BLA_p2_viability: Viability Assessment in the Tox21 HCT-116 p53 Agonism Beta-lactamase Assay, Phase 2 (AID 2283591);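 also: compound exposure lasted 16 h at 37 °C; actives lower the ATP signal meaning cytotoxicity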
Procedure, shortened: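 HCT116 p53-bla cells, 4000/well, dosed after 5 h plating (217-fold dilution of DMSO stocks) and incubated 16 h at 37C. Viability taken as cellular ATP by CellTiter-Glo luminescence after 30 min RT; signal loss marks cytotoxicity.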

[14] = target: Cellular tumor antigen p53 (Homo sapiens) (UniProt P04637); assay: TOX21_p53_BLA_p3_ratio: Tox21 HCT-116 p53 Agonism Beta-lactamase Assay, Ratio, Phase 3 (AID 2283596)
Cellular tumor antigen p53 (Homo sapiens), sequence (P04637 whole entry, looked up): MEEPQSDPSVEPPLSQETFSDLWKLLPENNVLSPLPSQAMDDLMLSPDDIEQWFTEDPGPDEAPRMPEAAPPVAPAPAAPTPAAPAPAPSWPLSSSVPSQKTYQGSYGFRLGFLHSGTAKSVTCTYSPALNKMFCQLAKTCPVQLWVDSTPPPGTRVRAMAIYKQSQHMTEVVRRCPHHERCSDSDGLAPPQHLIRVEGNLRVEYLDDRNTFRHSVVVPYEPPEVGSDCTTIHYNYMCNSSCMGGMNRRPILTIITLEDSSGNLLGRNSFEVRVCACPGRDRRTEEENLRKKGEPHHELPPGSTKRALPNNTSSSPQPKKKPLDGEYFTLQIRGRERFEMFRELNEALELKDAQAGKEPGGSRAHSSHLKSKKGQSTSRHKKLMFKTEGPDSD
Procedure, shortened: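 Cells were seeded at 4000/well, rested 5 h at 37C, then dosed with DMSO compound solutions (217-fold dilution) for 16 h. CCF4-AM substrate was loaded for 2 h at room temperature, and the 460/530 nm emission ratio was fitted for gain of signal versus DMSO.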

[15] = target: Cellular tumor antigen p53 (Homo sapiens) (UniProt P04637); assay: TOX21_p53_BLA_p4_ratio: Tox21 HCT-116 p53 Agonism Beta-lactamase Assay, Ratio, Phase 4 (AID 2283601)
Procedure, shortened: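 HCT-116 p53 beta-lactamase reporter cells (4000/well) preincubated 5 h, then compound (217-fold dilution of DMSO stock) for 16 h at 37C. CCF4-AM substrate added 2 h at room temperature; 460/530 nm emission ratio fitted upward versus DMSO.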

[16] = ATG_M_19_CIS: Attagene CIS-FACTORIAL HepG2 Assay for M19 Transcription Factor (Internal Marker) (AID 2282939; active = hit-call score of the fitted dose curve at least 0.9, where 1 is the maximum; inactive = score below 0.9); details: HepG2 Attagene CIS-FACTORIAL M19 internal marker reporter; actives raise or lower the signal
Procedure, shortened: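 HepG2 cells transiently transfected with cis-regulated multiplexed reporter units, dosed 24 h. Reporter mRNA quantified by RT-PCR and capillary electrophoresis; internal background marker fitted bidirectionally versus DMSO.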

[17] = ATG_GRE_CIS: Attagene CIS-FACTORIAL HepG2 Assay for human Glucocorticoid Response Elements (GRE) (AID 2282947; active = hit-call score of the fitted dose curve at least 0.9, where 1 is the maximum; inactive = score below 0.9); details: HepG2 GRE cis-reporter, Attagene multiplex mRNA; actives raise or lower the signal
Procedure, shortened: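 Read-out: fluorescent reporter-transcript fragments separated by capillary electrophoresis after RT-PCR. Transiently transfected HepG2 cells carrying cis-element-driven reporter units were dosed for 24 h; gain or loss of signal fitted against DMSO control.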

[18] = target: Hepatocyte nuclear factor 4-alpha (Homo sapiens) (UniProt P41235); assay: ATG_HNF4a_TRANS: Attagene TRANS-FACTORIAL HepG2 Assay for human Hepatocyte Nuclear Factor 4 alpha (HNF4a) (AID 2282982); details: HepG2 HNF4a transactivation reporter, mRNA readout
Hepatocyte nuclear factor 4-alpha (Homo sapiens), sequence (P41235 whole entry, looked up): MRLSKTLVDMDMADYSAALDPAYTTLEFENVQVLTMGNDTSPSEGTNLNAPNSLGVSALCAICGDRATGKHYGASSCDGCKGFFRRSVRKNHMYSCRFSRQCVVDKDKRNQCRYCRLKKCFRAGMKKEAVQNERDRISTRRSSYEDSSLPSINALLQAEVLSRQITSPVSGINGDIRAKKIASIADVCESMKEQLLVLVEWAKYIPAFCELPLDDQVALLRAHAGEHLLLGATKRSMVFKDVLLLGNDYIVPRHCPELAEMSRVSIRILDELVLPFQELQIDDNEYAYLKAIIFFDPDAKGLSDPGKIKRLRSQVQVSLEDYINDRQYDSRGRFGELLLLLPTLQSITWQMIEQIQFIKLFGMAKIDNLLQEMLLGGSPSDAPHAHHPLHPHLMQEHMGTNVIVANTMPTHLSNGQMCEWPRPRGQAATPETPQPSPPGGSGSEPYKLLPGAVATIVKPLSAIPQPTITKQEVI
Procedure, shortened: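 Transient MRTU transfection of HepG2, 24 h dosing. Readout: reporter mRNA via RT-PCR + capillary electrophoresis, fluorescence; activity fit upward relative to DMSO control.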

[19] = target: Cellular tumor antigen p53 (Homo sapiens) (UniProt P04637); assay: TOX21_p53_BLA_p2_ratio: Tox21 HCT-116 p53 Agonism Beta-lactamase Assay, Ratio, Phase 2 (AID 2283592)
Procedure, shortened: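 Cleaved-to-uncleaved substrate ratio (460 vs 530 nm) measured in HCT116 cells with an inducible beta-lactamase reporter linked to p53 activity. Compounds incubated 16 h at 37C before 2 h room-temperature CCF4-AM loading.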

[20] = target: Cellular tumor antigen p53 (Homo sapiens) (UniProt P04637); assay: TOX21_p53_BLA_p5_ratio: Tox21 HCT-116 p53 Agonism Beta-lactamase Assay, Ratio, Phase 5 (AID 2283599)
Procedure, shortened: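 HCT-116 p53-bla cells (4000/well) plated 5 h, dosed with compound (217-fold DMSO dilution) for 16 h at 37 C; CCF4-AM substrate 2 h at room temperature. Activity is the 460/530 nm emission ratio (405 nm excitation), fitted in gain-of-signal direction versus DMSO.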

Measured: AC50

CCCCCCCCCCCCCC
not listed: [16] | [17] | [18] | [19] | [20]
inactive: all other assays above

Clc1ccc(Sc2cc(Cl)c(Cl)cc2Cl)cc1
active: [11] 7.54 µM
not listed: [7] | [9] | [13] | [20]
inactive: all other assays above

O=C(C1CCCCC1)N1CC(=O)N2CCc3ccccc3C2C1 (centres undefined)
inactive: [16] | [17] | [3] | [4] | [5] | [6] | [8] | [9] | [10] | [11] | [12]

Oc1ccc(Oc2ccccc2)cc1
active: [11] 59.2 µM | [19] 45 µM
not listed: [1] | [7] | [17] | [18]
inactive: all other assays above

CCOc1ccc2c(c1)C(C)CC(C)(C)N2 (centres undefined)
active: [11] 37.7 µM
not listed: [7] | [10] | [13] | [14] | [15] | [18] | [19] | [20]
inactive: all other assays above

CC(C)n1c(/C=C/[C@@H](O)C[C@@H](O)CC(=O)O)c(-c2ccc(F)cc2)c2ccccc21
not listed: [1] | [2] | [3] | [4] | [8] | [9] | [12] | [18]
inactive: all other assays above

CC(C)CC(=O)CC(C)C
not listed: [2] | [3] | [5] | [7] | [11] | [17] | [18]
inactive: all other assays above

CCCC(=O)OC
inactive: [16] | [1] | [17] | [2] | [4] | [5] | [6] | [12] | [19] | [14] | [20]

Cc1ccnc(N)c1
not listed: [6] | [12] | [14] | [15] | [18] | [19]
inactive: all other assays above

O=C1NC(=O)C2CC=CCC12 (centres undefined)
not listed: [2] | [7] | [8] | [9] | [11] | [16]
inactive: all other assays above
